Results from PubChem BioAssay (Tox21).
Records with an inconclusive call do not appear. Active and inactive are the calls of the source. Unless noted, calls follow the shape of the full dose curve.

Tests used:
[1] = Nuclear factor erythroid 2-related factor 2/antioxidant responsive element (Nrf2/ARE) small molecule agonists: luciferase reporter gene qHTS assay in human keratinocytes (AID 1919969); details: KeratinoSens HaCaT ARE-luciferase, luminescence, 24 h; series mostly up to 92.4 µM; also: nearly all actives have a fitted effect of over 35% in size
[2] = target: Gonadotropin-releasing hormone receptor (Homo sapiens) (UniProt P30968); test: Human gonadotropin-releasing hormone receptor (GnRHR) small molecule agonists, calcium flux assay in GnRHR-HEK293 cells (AID 1920063); details: calcium flux fluorescence, agonist mode; series mostly up to 57.6 µM; also: nearly all actives have a fitted effect of over 35% in size
Gonadotropin-releasing hormone receptor (Homo sapiens), sequence (P30968 whole entry, looked up): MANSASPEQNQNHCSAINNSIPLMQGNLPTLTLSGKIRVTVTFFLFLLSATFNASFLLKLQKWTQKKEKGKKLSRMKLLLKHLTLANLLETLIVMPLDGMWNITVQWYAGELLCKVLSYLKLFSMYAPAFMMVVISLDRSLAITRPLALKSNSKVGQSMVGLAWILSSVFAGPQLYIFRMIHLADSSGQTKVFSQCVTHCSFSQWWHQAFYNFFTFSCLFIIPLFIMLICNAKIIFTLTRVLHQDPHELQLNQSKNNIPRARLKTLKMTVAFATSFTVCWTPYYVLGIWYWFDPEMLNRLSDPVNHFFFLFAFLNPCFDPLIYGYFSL
Outline: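 Calcium-dye fluorescence, Ex/Em=480/540, recorded every 1 sec over 3 min after compound addition to GnRHR-HEK293 cells. Cells had been seeded 18 hours earlier and dye-loaded for 1 hour at 37 C. Fifteen concentrations, triplicates.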

[3] = target: KiSS-1 receptor (Homo sapiens) (UniProt Q969F8); test: Human kisspeptin (KISS1R) small molecule agonists, calcium flux assay in KISS1R-HEK293 cells (AID 1920064; active = well fitted activation curve with a large enough effect in the repeat runs); details: KISS1R-HEK293, calcium flux fluorescence, agonist; series mostly up to 76.8 µM
KiSS-1 receptor (Homo sapiens), sequence (Q969F8 whole entry, looked up): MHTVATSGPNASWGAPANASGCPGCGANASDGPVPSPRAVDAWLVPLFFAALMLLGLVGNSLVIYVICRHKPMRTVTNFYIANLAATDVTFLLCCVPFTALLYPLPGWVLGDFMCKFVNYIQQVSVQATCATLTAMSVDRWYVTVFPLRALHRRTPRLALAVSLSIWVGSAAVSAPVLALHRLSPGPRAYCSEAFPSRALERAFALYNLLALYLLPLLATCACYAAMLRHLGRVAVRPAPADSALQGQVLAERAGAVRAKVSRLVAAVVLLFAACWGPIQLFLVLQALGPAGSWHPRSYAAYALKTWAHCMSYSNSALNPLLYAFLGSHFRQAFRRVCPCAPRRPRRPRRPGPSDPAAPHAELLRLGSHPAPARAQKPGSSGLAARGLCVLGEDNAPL
Outline: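 Calcium flux read-out: kinetic fluorescence at Ex/Em=480/540, 1 s intervals over 3 min, after pin-tool compound addition to dye-loaded KISS1R-HEK293 cells. Fifteen concentrations, triplicates.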

[4] = p53 small molecule agonists, cell-based qHTS assay with human liver microsomes (AID 1963577); details: HCT-116 p53RE-bla with human liver microsomes, ratio, 16 h; series mostly up to 66 µM;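 also: p53 response element beta-lactamase reporter cells with liver microsomes plus NADPH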
Outline: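 With metabolic activation: human liver microsomes (0.5 mg/mL final) plus NADPH (0.5 mg/mL final) added alongside compounds to p53RE-bla cells; 16 h 37 C exposure; beta-lactamase read by LiveBLAzer fluorescence.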

[5] = p53 small molecule agonists, cell-based qHTS assay with rat liver microsomes (AID 1963578); details: HCT-116 p53RE-bla, beta-lactamase ratio, 16 h; series mostly up to 66 µM
Outline: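 Metabolic activation by rat liver microsomes and NADPH, each 0.5 mg/mL final, added right after compounds to p53RE-bla reporter cells (4,000/well, plated 5 h earlier). 16 h at 37 C, then LiveBLAzer substrate for 2 h at room temperature in the dark; fluorescence read-out.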

[6] = p53 small molecule agonists, cell-based qHTS assay with rat liver microsomes: qHTS cell viability counter screen (AID 1963580); details: p53RE-bla HCT-116 + rat microsomes, ATP viability, 16 h; series mostly up to 66 µM; also: nearly all actives have a fitted effect of over 45% in size
Outline: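 Luminescent ATP readout (CellTiter-Glo, 30 min at room temperature) reports viability of p53RE-bla HCT-116 cells after 16 h at 37 C with test compounds under metabolic activation by rat liver microsomes and NADPH at 0.5 mg/mL final each.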

[7] = p53 small molecule agonists, cell-based qHTS assay: qHTS cell viability counter screen (AID 1963581); details: p53RE-bla HCT-116 viability, ATP luminescence, 16 h; series mostly up to 66 µM; also: nearly all actives have a fitted effect of over 45% in size
Outline: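 Cytotoxicity read-out: ATP-based luminescence (CellTiter-Glo, 30 min RT) measured in the same wells as the p53 reporter assay, HCT-116 p53RE-bla cells, 16 h compound exposure at 37 C.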

[8] = p53 small molecule agonists, cell-based qHTS assay (AID 1963582; active = well fitted activation curve with a large enough effect in the signal ratio in the repeat runs, not every such curve was filed as active; the % refers to the signal ratio); details: HCT-116 p53RE-bla reporter, beta-lactamase FRET ratio, 16 h; series mostly up to 66 µM
Outline: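 Fluorescence intensity read-out of a beta-lactamase reporter under a p53 response element. Cells were exposed to DMSO-dissolved compounds for 16 h at 37 C, then developed with FRET substrate for 2 h at RT.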

[9] = cAMP Responsive Elements (CRE) small molecule agonists, cell-based qHTS assay (AID 1963590); details: CRE-bla HEK293T, beta-lactamase FRET ratio, 3 h; series mostly up to 92.4 µM
Outline: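 Beta-lactamase reporter readout: LiveBLAzer B/G FRET substrate, 2 h at room temperature, added after 3 h compound treatment of CRE-bla HEK 293T cells at 37 C/5% CO2.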

[10] = cAMP Responsive Elements (CRE) small molecule antagonists, cell-based qHTS assay (AID 1963591; active = well fitted inhibition curve with a large enough effect in the signal ratio in the repeat runs, not every such curve was filed as active; the % refers to the signal ratio); details: CRE-bla HEK293T, beta-lactamase FRET ratio; series mostly up to 92.4 µM
Outline: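 HEK293T CRE-bla; 18 h preincubation; compound pin-transfer; NKH477 0.25 uM final, 3 h, 37 C; LiveBLAzer FRET substrate 2 h RT.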

[11] = target: Beta-2 adrenergic receptor (Homo sapiens) (UniProt P07550); test: Adrenergic beta2 receptor (ADRB2) small molecule antagonists, cell-based qHTS assay (AID 1963592); details: CHO-ADRB2 cells, isoproterenol-stimulated cAMP HTRF ratio, 0.5 h; series mostly up to 92.4 µM; also: nearly all actives have a fitted effect of over 50% in size
Beta-2 adrenergic receptor (Homo sapiens), sequence (P07550 whole entry, looked up): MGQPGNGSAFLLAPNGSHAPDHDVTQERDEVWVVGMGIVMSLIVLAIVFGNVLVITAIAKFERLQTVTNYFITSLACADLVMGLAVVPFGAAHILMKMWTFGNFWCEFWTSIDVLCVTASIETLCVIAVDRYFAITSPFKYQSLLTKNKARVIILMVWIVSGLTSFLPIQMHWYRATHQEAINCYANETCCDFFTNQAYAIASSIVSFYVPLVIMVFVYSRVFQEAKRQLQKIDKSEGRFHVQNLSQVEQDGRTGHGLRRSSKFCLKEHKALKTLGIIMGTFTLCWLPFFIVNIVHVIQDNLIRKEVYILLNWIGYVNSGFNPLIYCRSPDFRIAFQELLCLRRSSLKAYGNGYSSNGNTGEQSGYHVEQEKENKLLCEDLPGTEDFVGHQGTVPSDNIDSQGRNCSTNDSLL
Outline: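 Assay format: CHO-ADRB2 cells, 18-20hr seeding at 37C/5% CO2, then compound plus 1nM isoproterenol agonist mix for 0.5hr RT. Homogeneous time-resolved fluorescence cAMP detection after 1hr, expressed as 665/615 nm ratio.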

[12] = target: D(2) dopamine receptor (Homo sapiens) (UniProt P14416); test: Dopamine D2 receptor (DRD2) small molecule agonists, cell-based qHTS assay (AID 1963594); details: HEK293-DRD2 cAMP HTRF, agonist mode, 30 min; series mostly up to 92.4 µM; also: nearly all actives have a fitted effect of over 35% in size
D(2) dopamine receptor (Homo sapiens), sequence (P14416 whole entry, looked up): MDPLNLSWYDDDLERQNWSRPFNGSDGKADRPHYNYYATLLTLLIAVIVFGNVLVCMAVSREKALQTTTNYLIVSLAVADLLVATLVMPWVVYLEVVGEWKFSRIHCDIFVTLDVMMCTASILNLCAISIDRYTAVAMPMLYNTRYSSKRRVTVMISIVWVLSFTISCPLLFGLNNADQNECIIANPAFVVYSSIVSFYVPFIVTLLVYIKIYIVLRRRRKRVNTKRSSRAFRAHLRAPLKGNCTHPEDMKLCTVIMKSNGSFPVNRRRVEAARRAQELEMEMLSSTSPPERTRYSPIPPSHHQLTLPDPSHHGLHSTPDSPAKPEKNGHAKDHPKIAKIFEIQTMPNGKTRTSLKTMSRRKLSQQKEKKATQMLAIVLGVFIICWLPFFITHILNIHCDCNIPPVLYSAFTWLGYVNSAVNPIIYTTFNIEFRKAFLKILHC
Outline: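 HEK293 cells stably expressing DRD2 were cultured 24 h at 37 C, then given Ro20-1724 (0.1 mM final) and compounds for 10 min at room temperature. NKH477 (200nM) was then added for 30 min. cAMP was read by HTRF.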

[13] = target: D(2) dopamine receptor (Homo sapiens) (UniProt P14416); test: Dopamine D2 receptor (DRD2) small molecule antagonists, cell-based qHTS assay (AID 1963595; active = well fitted inhibition curve with a large enough effect in the signal ratio in the repeat runs, with a control signal flat; the % refers to the signal ratio); details: HEK293-DRD2 cAMP HTRF antagonist mode; series mostly up to 92.4 µM
Outline: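 Cells were plated and grown for 24 h at 37 °C. Ro20-1724 (0.1 mM final) went in first, then compound for 10 min. NKH477 (200 nM) with quinpirole (12 nM) followed for 30 min at RT, then HTRF detection reagents for 1 h.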

[14] = G protein-coupled receptor (GPCR) small molecule agonists, calcium flux assay: HEK293 wild type cell line counter screen (AID 1920065); details: HEK293 WT calcium flux, fluorescence, agonist mode; series mostly up to 57.6 µM
Outline: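 Agonist mode; 18 h seeding at 37 C, 1 h dye load at 37 C; compounds pinned from DMSO, ATP as positive control; kinetic fluorescence 480/540 nm, 3 min, 1 s reads; 15 concentrations, triplicate.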

[15] = p53 small molecule agonists, cell-based qHTS assay with human liver microsomes: qHTS cell viability counter screen (AID 1963579); details: p53RE-bla HCT-116 viability, ATP luminescence, 16 h, HLM; series mostly up to 66 µM; also: nearly all actives have a fitted effect of over 45% in size
Outline: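 Metabolic activation used human liver microsomes and NADPH, both 0.5 mg/mL final, over 16 hours at 37 C on p53RE-bla cells (4,000/well). Cytotoxicity measured by CellTiter-Glo luminescence, 30 min at room temperature.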

[16] = target: 5-hydroxytryptamine receptor 2A (Homo sapiens) (UniProt P28223); test: 5-hydroxytryptamine receptor 2A (HTR2A) small molecule antagonists, cell-based qHTS assay (AID 1963586); details: HTR2A-CHO cells, DOI-induced calcium flux, fluorescence; series mostly up to 61.5 µM; also: nearly all actives have a fitted effect of over 45% in size
5-hydroxytryptamine receptor 2A (Homo sapiens), sequence (P28223 whole entry, looked up): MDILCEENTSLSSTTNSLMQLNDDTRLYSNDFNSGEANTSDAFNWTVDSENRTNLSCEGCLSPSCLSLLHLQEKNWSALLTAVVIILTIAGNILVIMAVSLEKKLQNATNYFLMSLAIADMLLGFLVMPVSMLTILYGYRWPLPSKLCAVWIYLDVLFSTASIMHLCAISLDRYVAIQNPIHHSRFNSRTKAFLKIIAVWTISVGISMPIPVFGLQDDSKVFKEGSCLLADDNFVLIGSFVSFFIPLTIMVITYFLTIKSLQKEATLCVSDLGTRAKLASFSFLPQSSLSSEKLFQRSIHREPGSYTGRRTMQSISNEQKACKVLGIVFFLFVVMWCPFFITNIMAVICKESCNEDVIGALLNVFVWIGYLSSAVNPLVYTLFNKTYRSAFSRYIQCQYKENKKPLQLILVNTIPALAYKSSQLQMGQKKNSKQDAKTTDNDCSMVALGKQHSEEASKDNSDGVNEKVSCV
Outline: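 CHO cells stably expressing human HTR2A were plated for 18 h at 37 C, then loaded with calcium dye for 1 h. Compounds were preincubated 5 min at room temperature before DOI (4 nM solution) was added. Kinetic fluorescence was read for 3 min.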

[17] = target: Muscarinic acetylcholine receptor M1 (Homo sapiens) (UniProt P11229); test: Cholinergic receptor muscarinic 1 (CHRM1) small molecule antagonists, cell-based qHTS assay (AID 1963588); details: CHRM1-CHO antagonist mode, calcium flux fluorescence; series mostly up to 61.5 µM; also: nearly all actives have a fitted effect of over 40% in size
Muscarinic acetylcholine receptor M1 (Homo sapiens), sequence (P11229 whole entry, looked up): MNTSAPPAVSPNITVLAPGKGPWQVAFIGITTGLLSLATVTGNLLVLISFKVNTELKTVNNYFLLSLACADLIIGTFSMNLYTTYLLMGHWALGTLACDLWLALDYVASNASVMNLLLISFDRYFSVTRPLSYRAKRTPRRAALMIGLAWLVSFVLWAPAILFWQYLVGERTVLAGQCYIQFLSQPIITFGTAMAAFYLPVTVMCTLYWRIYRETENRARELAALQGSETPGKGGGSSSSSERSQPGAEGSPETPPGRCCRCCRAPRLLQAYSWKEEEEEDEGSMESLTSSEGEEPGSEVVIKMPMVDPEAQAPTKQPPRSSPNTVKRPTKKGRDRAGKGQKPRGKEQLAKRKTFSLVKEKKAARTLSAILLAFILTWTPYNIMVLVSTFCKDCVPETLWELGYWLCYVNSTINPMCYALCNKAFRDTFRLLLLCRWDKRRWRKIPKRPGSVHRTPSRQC
Outline: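 Compounds were tested at 15 concentrations in three independent runs. Dye-loaded CHRM1-CHO cells were exposed 5 min at room temperature before stimulation by acetylcholine added at 50nM. Intracellular calcium was read kinetically on FDSS for 3 min.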

[18] = target: Muscarinic acetylcholine receptor M1 (Homo sapiens) (UniProt P11229); test: Cholinergic receptor muscarinic 1 (CHRM1) small molecule agonists, cell-based qHTS assay (AID 1963589); details: CHRM1-CHO cells, agonist mode, calcium flux fluorescence; series mostly up to 76.8 µM; also: nearly all actives have a fitted effect of over 35% in size
Outline: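 Calcium flux read-out: kinetic fluorescence at 1 sec intervals after pin-tool compound addition to dye-loaded CHRM1-CHO cells (human M1). Agonist mode; 15 concentrations tested in triplicate independent runs.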

[19] = target: Beta-2 adrenergic receptor (Homo sapiens) (UniProt P07550); test: Adrenergic beta2 receptor (ADRB2) small molecule agonists, cell-based qHTS assay (AID 1963593); details: CHO-ADRB2 cells, cAMP HTRF, 30 min; series mostly up to 92.4 µM;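 also: CHO cells stably overexpressing human ADRB2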
Outline: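 CHO cells stably over-expressing ADRB2 were plated overnight at 37C, then dosed with compounds plus a stimulation mix containing 100uM IBMX and 25uM Ro-20-1724 for 0.5hr at room temperature. cAMP was measured by HTRF competition, 1hr.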

[20] = target: 5-hydroxytryptamine receptor 2A (Homo sapiens) (UniProt P28223); test: 5-hydroxytryptamine receptor 2A (HTR2A) small molecule agonists, cell-based qHTS assay (AID 1963587); details: HTR2A-CHO cells, calcium flux fluorescence, agonist mode; series mostly up to 76.8 µM; also: nearly all actives have a fitted effect of over 30% in size
Outline: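 HTR2A-CHO cells, plated 18 h at 37 C/5% CO2, dye-loaded 1 h at 37 C; compounds in DMSO added by pin tool (agonist mode). Intracellular calcium flux read as kinetic fluorescence on FDSS over 2 min at 1 s intervals.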

Measured: Potency

O=C/C=C/c1ccccc1
inactive: [1] | [2] | [3] | [4] | [5] | [6] | [7] | [8] | [9] | [10] | [11] | [12] | [13]

CCCCCCCCOC(=O)c1ccccc1C(=O)OCCCCCCCC
inactive: [2] | [3] | [14] | [4] | [5] | [15] | [6] | [7] | [16] | [17] | [18] | [9] | [10] | [19] | [12] | [13]

O=P(OCCCl)(OCCCl)OCCCl
inactive: [1] | [2] | [3] | [4] | [5] | [15] | [6] | [7] | [8] | [16] | [20] | [17] | [18] | [9] | [10] | [11] | [19] | [12] | [13]

OCCSSCCO
inactive: [2] | [3] | [14] | [4] | [6] | [7] | [8] | [16] | [20] | [17] | [18] | [9] | [10] | [11] | [19] | [12] | [13]

C/C(=N\NC(=O)Nc1cc(F)cc(F)c1)c1ncccc1C(=O)O
inactive: [1] | [3] | [14] | [4] | [5] | [15] | [6] | [7] | [8] | [16] | [20] | [17] | [18] | [9] | [10] | [11] | [19] | [12] | [13]
